Laboratory results: ChEMBL document CHEMBL3988442, “University of Dundee, Small-Polar-MMV Screening Library” (2021)
Screen size: about 48,000 compounds; about 13,000 (27%) showed an effect of 50% or more. This is one part of the list.

Tested on: Wolbachia pipientis
Assay: Anti-Wolbachia Cell-Based Screen
Type: functional
Design: scale not given: in the data most compounds retested in dose-response had high values
Conditions: 5 µM

Row | SMILES | Percent Effect
1 | CC(C)c1nc(/C=C/c2ccc(O)c(Cl)c2)ncc1C(=O)O | 6.301%
2 | Cn1cccc1C(=O)N[C@@H]1CN(CC2CC2)[C@@H]2COC[C@@H]21.O=C(O)C(F)(F)F | -18.52%
3 | Cc1nc(N2CCOCC2)nc2c1CN(C(=O)Cc1ccccn1)CC2 | 6.226%
4 | CCOC(=O)C(C)Nc1ccc(CCN2CCOCC2)cc1 (configuration not stated) | 97.92%
5 | NC(=O)CCNC(=O)Cc1cccc(I)c1 | -0.109%
6 | CC1=N[C@@]2(CC[C@@H]3CN(Cc4ccccc4)C[C@@H]32)C(=O)N1CC1CC1.O=C(O)C(F)(F)F | 87%
7 | CC(=O)N(Cc1ncc(C)o1)C1CCN(Cc2ccon2)C1 (configuration not stated) | 139.3%
8 | COC(=O)c1ccccc1C(=O)N(CCN(C)C)Cc1sccc1C | -10.61%
9 | CCS(=O)(=O)N1CCO[C@H]2[C@H](OCCCn3cccn3)CC[C@@H]21.O=C(O)C(F)(F)F | 3.946%
10 | c1cc2c(cc1-c1noc3c1CN(C1CCSCC1)CC3)OCO2 | -0.3794%
11 | CNc1ccnc(N2C[C@@H]3CC[C@H](C2)N(CCOC)C3=O)n1 | -5.532%
12 | Cc1cnccc1N1CCN(C[C@]2(O)CCCN3CCCC[C@@H]32)CC1 | -12.63%
13 | Cc1nc(CN2C[C@@H]3CN(C(=O)[C@H]4CCCO4)C[C@@H]3C2=O)cs1.O=C(O)C(F)(F)F | -7.059%
14 | CC(C)c1nnc2n1CCN(C(=O)c1ccc(S(C)(=O)=O)cc1)C2 | -9.775%
15 | Cc1cccc(CS(=O)(=O)c2nnc([C@@H](N)Cc3ccccc3)o2)c1.Cl | 119.9%
16 | Cc1ncsc1-c1nc(Cc2cccs2)nn1C1CCN(C)CC1 | -9.082%
17 | O=C(c1ccc(=O)[nH]c1)N1CCc2c(nc(-c3cccnc3)[nH]c2=O)C1 | 3.404%
18 | CC1CN(CCC(=O)NCCc2cccnc2)Cc2ccccc2O1 (configuration not stated) | 11.18%
19 | Cc1ccc(C2(CN3CCN(Cc4cnc(C)n4C)CC3)CC2)cc1.Cl | 125%
20 | CC(C)Sc1ccc(C(C)NC(=O)Cn2cccnc2=O)cc1 (configuration not stated) | -6.353%
21 | Cc1nn(C)cc1C(=O)NC(CC(C)C)C(=O)Nc1cc[nH]n1 (configuration not stated) | 1.449%
22 | Cc1cc(NC(=O)[C@H]2CCCCN2C(=O)OC(C)(C)C)no1 | 12.93%
23 | Cc1cnn(CCCNC(=O)NCCC(=O)Nc2ccccc2)c1 | 97.62%
24 | CN1[C@@H](c2ccccc2)[C@@H](C(=O)NCc2ccccn2)C[C@@]1(C)C(=O)O | 4.83%
25 | CCc1nccn1C1CCCN(C(=O)c2cnc3onc(C)c3c2)C1 (configuration not stated) | -19.2%
26 | COc1cc(CNC(=O)Nc2nnc(C(C)C)s2)ccc1O | 0.367%

Row | SMILES | Percent Effect
27 | CCCS(=O)(=O)N1C[C@@H](Oc2ccccn2)[C@H]2OCCC[C@H]21.O=C(O)C(F)(F)F | 4.768%
28 | CCc1ncc2c(n1)CN(C(=O)CNC(=O)c1ccccc1)C2 | 27.82%
29 | Cc1cc2cccc(C(=O)N3CC[C@](C)(O)[C@H](C)C3)c2o1 | 15.88%
30 | Cc1nc(-c2ccccc2)n(CC(=O)NC2CCCCC2)n1 | 105.1%
31 | CCn1cnnc1C1CCN(C(=O)CCCOc2ccccc2)CC1 | 6.265%
32 | N#Cc1cn(C2CC2)c(=O)n(CC(O)c2ccccc2F)c1=O (configuration not stated) | -13.9%
33 | Cc1ncc2c(n1)CCN(Cc1ncc(C(C)(C)C)o1)C2 | 1.311%
34 | CCOCC(=O)NCCc1ccc(I)s1 | -15.02%
35 | O=C1CC(c2ccc(F)cc2)c2cnn(C3CCCC3)c2N1 (configuration not stated) | -2.721%
36 | O=C(NCCNc1ncccn1)C1CCCC1 | 120%
37 | Cc1nc(C)c(CC(=O)N2C[C@H]3CC[C@@H]2CN(C(=O)N(C)C)C3)c(=O)[nH]1 | -5.688%
38 | O=C(O)C(F)(F)F.O=C(c1cscn1)N1C[C@H]2CCCC(OCc3cccnc3)[C@H]2C1 (some centres not stated) | -12.9%
39 | Cc1ccc(S(=O)(=O)Cc2nsc(N(C)C)n2)c(C)c1 | -1.61%
40 | CCOC1COC2(CCN(c3ncc(C)cn3)CC2)C1 (configuration not stated) | 100.2%
41 | Cc1nc(Nc2ccc(Cl)cn2)sc1C(=O)NCCCN1CCCCC1 | -4.658%
42 | CC(CNC(=O)c1cccc(-n2cccn2)n1)Cn1ccnc1 (configuration not stated) | -7.743%
43 | O=C(c1ccc[nH]1)N1CCOCC12CCCC2 | 75.31%
44 | CCc1nnc2n1CCN(C(=O)c1cc3ccc(C)cc3[nH]1)C2 | 95.03%
45 | CC(C)C(=O)N1CC2(CCN(CC(C)(C)C)CC2)C1.O=C(O)C(F)(F)F | -18.04%
46 | CSCc1cc(F)ccc1CNCc1cccc(O)c1 | 105.8%
47 | CCc1nc2n(n1)CCCC2Nc1nc(C2CC2)ns1 (configuration not stated) | 8.759%
48 | Cc1cc(C2CCCN2C(=O)NCc2cccc(F)c2)on1 (configuration not stated) | -2.715%
49 | COc1ccc(Cc2noc(-c3ccc(NC(C)CO)nc3)n2)cc1 (configuration not stated) | 5.885%
50 | Cc1ccc(C(=O)N2CCC3(CCCN(c4ncc(F)cn4)C3)C2)cn1.O=C(O)C(F)(F)F (configuration not stated) | 104%
51 | CCn1cc(C(=O)N2CCCC3(CCC(=O)N(CCC(C)C)C3)C2)cn1 (configuration not stated) | 12.9%
52 | Cc1nc(C2CCCN2Cc2ncc(C(C)C)o2)no1 (configuration not stated) | 8.273%

Row | SMILES | Percent Effect
53 | CC(C)S(=O)(=O)C(C)C(=O)NCc1ccccc1OCc1ccccc1 (configuration not stated) | 96.24%
54 | O=C(O)C(F)(F)F.O=C(O)C(F)(F)F.O=C(O)c1cc2c(nc1-c1ccoc1)CCN(CC1CCOC1)CC2 (configuration not stated) | 7.736%
55 | CN(Cc1ccsc1)C(=O)Nc1cccc(N2CCOC2=O)c1 | 1.632%
56 | Cc1cc(C)cc(N2CCN(C(=O)CCN3C[C@@H]4CC[C@H]3C4)CC2=O)c1 | 110.5%
57 | O=C(NCc1ccccc1)N1CCC(Oc2ncccc2Br)CC1 | -0.9975%
58 | N#Cc1ccc(CNC(=O)NC2CCN(c3ncccn3)CC2)cc1 | 5.422%
59 | COc1ccccc1-c1nccnc1C1CCN(C(C)=O)CC1 | 137.3%
60 | Cc1cn2c(n1)CCC(NS(=O)(=O)c1ccc(C)s1)C2 (configuration not stated) | -1.096%
61 | CC(O)CN1CCN(C(=O)c2ccc3c(c2)COC3)CC1 (configuration not stated) | -5.873%
62 | Cn1ncc2c1C(COCC1CC1)CN(Cc1cccnc1)C2 (configuration not stated) | -4.691%
63 | O=C1[C@@H]2CCN(CC3CC3)C[C@@H]2OCCN1c1ccsc1 | -4.722%
64 | Cc1ccc(CN(Cc2nc3c(cnn3C)c(=O)[nH]2)C2CC2)o1 | 96.47%
65 | CCn1c(C)nnc1SCCNC(=O)Cn1cnc2ccccc2c1=O | 1.964%
66 | O=S(=O)(NCCN1CCOCC1)c1cncc(Cl)c1 | -2.689%
67 | O=C(Nc1ccccc1)N1C[C@H]2CC[C@@H]1CN(Cc1ccccc1)C2 | -24.67%
68 | Cc1nc(CO[C@H]2CN(C(=O)c3cccnc3)[C@@H]3COC[C@H]23)cs1 | -38.06%
69 | CCN(CC)S(=O)(=O)c1cccc(C(=O)N(C)Cc2ccsc2)c1 | 98.21%
70 | CCCS(=O)(=O)N1CCN(C(=O)CO)CC1 | 9.785%
71 | Cc1cnc(N2Cc3nccn3CC(Cn3ncccc3=O)C2)nc1.O=C(O)C(F)(F)F (configuration not stated) | 104.6%
72 | O=C(NCc1ccccc1CN1CCCC1)Nc1cccnc1 | 1.889%
73 | Cc1cc(C)c2nc(CN3CCC(C#N)CC3)cc(O)c2c1 | -6.492%
74 | CCN1CCC2(CN(C(=O)N(C)C)CC23CCNCC3)C1=O.O=C(O)C(F)(F)F (configuration not stated) | -16.29%
75 | O=C(CCc1ccsc1)NCC1CCN(c2ccccc2)C1 (configuration not stated) | -7.68%
76 | O=C(N1CCCC1)N1CCO[C@H]2[C@@H](OCc3cccnc3)CC[C@@H]21.O=C(O)C(F)(F)F | -4.224%
77 | Cc1nc(S(=O)(=O)NCCC(=O)NCc2ccsc2)cn1C | -10.44%
78 | COCCN(CCN(C)C)C(=O)NC1CC1 | -6.538%

Row | SMILES | Percent Effect
79 | CN(C)S(=O)(=O)N1CCCCC1CCc1ccc(O)cc1 (configuration not stated) | 3.428%
80 | O[C@@H]1CCN(c2ccc3c(Cl)ccnc3c2F)C1 | -13.88%
81 | Cc1ccc(NC2CCN(C(=O)c3cnc(C)s3)CC2)nn1 | -2.09%
82 | CC1CN(CC(=O)NC2CCCC2)CCN1c1ccc2nncn2n1 (configuration not stated) | 1.075%
83 | CC(C)SCC(=O)NCc1cc2n(n1)CCCN(C1CCCCC1)C2 | 96.57%
84 | COc1ccc2c(=O)n(CC3CCCN(C)C3)ccc2c1OC (configuration not stated) | -1.973%
85 | CCNC(=O)[C@@H]1C[C@@H](NC(=O)c2cccn2C)CN1CCCSC | 111.5%
86 | CC(C)c1nn(C)c(N(C)C)c1CNC(C)c1ccccc1F (configuration not stated) | 86.76%
87 | CCc1sc(-c2nnc(CNCCn3cccn3)o2)cc1C | -1.143%
88 | Cc1cccc(OCCCNC(=O)Cn2ccc(C)cc2=O)c1 | 90.13%
89 | CCn1cc(S(=O)(=O)NC(=O)CCc2c[nH]c3ccccc23)cn1 | 5.036%
90 | CCc1ncc2c(n1)CN(C(C(N)=O)c1ccccc1)CC2 (configuration not stated) | -0.2058%
91 | Cc1nccn1-c1cc(CNC(=O)C(C)(C)C)ccn1 | 9.207%
92 | COc1cccc(CNC(=O)c2cccnc2N)c1 | 120.4%
93 | O=C(CCc1cn[nH]c1)N1C[C@H](CO)C[C@H](CN2CCOCC2)C1 | -1.636%
94 | Cc1noc(C)c1CNC(=O)c1cn(CCC2CCCCN2)nn1 (configuration not stated) | -0.3777%
95 | CCN(CC)C(=O)c1ccn(COc2ccccc2)n1 | -3.664%
96 | COC(=O)c1cc2n(n1)CCN(C(=O)c1csc(CN(C)C)n1)C2 | 85.52%
97 | COCCN(C)C(=O)c1nc2c(s1)CCCN2C(=O)C1CC1 | 11.31%
98 | CCC(CN1CCN(C)CC1)NC(=O)C1(c2cccc(F)c2)CC1.O=C(O)CC(O)(CC(=O)O)C(=O)O (configuration not stated) | 126%
99 | COc1ccc2cc(-c3n[nH]cc3CN3CCSCC3)ccc2c1 | -6.074%
100 | CC(C)c1cc(C(=O)N(Cc2ccncc2)CC2CCCO2)no1 (configuration not stated) | 4.129%
101 | CCN1CCCN(c2ncccc2C(=O)N2CCCCC2)CC1 | -13.17%
102 | CCCn1cc(NC(=O)Nc2ccc(F)c(C(=O)NC)c2)cn1 | 109.9%
